The target of assay [1] is Type-1 angiotensin II receptor (Homo sapiens) (UniProt P30556). Description: NVS_GPCR_hAT1: NovaScreen (NVS) G Protein-Coupled Receptor Assay for human Angiotensin II receptor type 1 (AT1) (AID 2283263). The gist of the method: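 Hits from a 25 uM duplicate screen (threshold e.g. 30% inhibition) were run in concentration-response with 50 uM top concentration. Displacement of specific radioligand from KAN-TS membrane preparations measured after 3 h by filter scintillation, DMSO as baseline.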

Assay [2] has as its target Muscarinic acetylcholine receptor M1 (Homo sapiens) (UniProt P11229). Description: NVS_GPCR_hM1: NovaScreen (NVS) G Protein-Coupled Receptor Assay for human Muscarinic, M1 Receptor (AID 2283270). Put shortly: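 Actives from a duplicate 25 uM single-point screen were retested in concentration series. Binding measured as displacement of a radioligand from CHO-derived receptor preparation, 1 h incubation, filtration and scintillation counting, analysed as signal loss against DMSO.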

Assay [3] deals with Muscarinic acetylcholine receptor M3 (Homo sapiens) (UniProt P20309). In words: NVS_GPCR_hM3: NovaScreen (NVS) G Protein-Coupled Receptor Assay for human Muscarinic, M3 Receptor (AID 2283272). Put shortly:
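Radioligand displacement binding on human M3 receptor in CHO-derived membranes, 1 h incubation, filter-based scintillation counting. Primary screen in duplicate at 25 uM; actives followed up in concentration series; loss of signal versus DMSO.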

In assay [4] the target is Muscarinic acetylcholine receptor M2 (Homo sapiens) (UniProt P08172). In words: NVS_GPCR_hM2: NovaScreen (NVS) G Protein-Coupled Receptor Assay for human Muscarinic, M2 Receptor (AID 2283273). The gist of the method:
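CHO-expressed human M2 receptor preparation, competitive displacement of a radioligand read by filter-based scintillation counting after 1 h. Single 25 uM duplicate screen, then concentration-response follow-up of actives; DMSO baseline.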

In assay [5] the target is human Muscarinic, M4 Receptor, CHRM4 (gene 1132) (UniProt P08173). In words: NVS_GPCR_hM4: NovaScreen (NVS) G Protein-Coupled Receptor Assay for human Muscarinic, M4 Receptor (AID 2283274). The gist of the method:
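Filter-based scintillation counting of radioligand bound to CHO-expressed human M4 preparations after 1 h; loss of signal fitted versus DMSO. Initial duplicate testing at 25 uM, concentration-response follow-up for actives.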

For assay [6], the target named is Muscarinic acetylcholine receptor M5 (Homo sapiens) (UniProt P08912). In words: NVS_GPCR_hM5: NovaScreen (NVS) G Protein-Coupled Receptor Assay for human Muscarinic, M5 Receptor (AID 2283275). Put shortly:
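Chemicals passing a primary duplicate screen at 25 uM were run as singleton concentration series, maximum 50 uM. Displacement of a specific radioligand from CHO-extracted receptor was read by filter scintillation after 1 h, relative to DMSO.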

The target in assay [7] is human Leukotriene B4 Receptor 1 (LTB4-BLT1), LTB4R (gene 1241) (UniProt Q15722). Description: NVS_GPCR_hLTB4_BLT1: NovaScreen (NVS) G Protein-Coupled Receptor Assay for human Leukotriene B4 Receptor 1 (LTB4-BLT1) (AID 2283271). Put shortly:
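Cell-free human neutrophil receptor preparation, 1 h exposure, radioligand binding read by filter scintillation counting. Single 25 uM duplicate screen, then concentration series topping at 50 uM; binding loss scored against DMSO baseline.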

For assay [8], the target named is human Endothelin Receptor Type A (ETA), EDNRA (gene 1909) (UniProt P25101). In words: NVS_GPCR_hETA: NovaScreen (NVS) G Protein-Coupled Receptor Assay for human Endothelin Receptor Type A (ETA) (AID 2283265). The gist of the method:
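Binding of radioligand to membrane protein extracted from SH-SY5Y cells was read by filtration and scintillation after 3 h. Compounds were screened at 25 uM in duplicate, with hits followed up in singleton concentration series to 50 uM.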

Assay [9] addresses human Dopamine Receptor D4.4 (DRD4.4), DRD4 (gene 1815) (UniProt P21917). In words: NVS_GPCR_hDRD4.4: NovaScreen (NVS) G Protein-Coupled Receptor Assay for human Dopamine Receptor D4.4 (DRD4.4) (AID 2283264). Put shortly:
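Filter-binding assay with a tritiated or iodinated ligand, cell-free receptor prepared from CHO, 1 hour. Loss of bound radioactivity versus DMSO; single 25 uM duplicate screen, then concentration-response for actives.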

For assay [10], the target named is human Neuropeptide Receptor Y1 (NPY1), NPY1R (gene 4886) (UniProt P25929). In words: NVS_GPCR_hNPY1: NovaScreen (NVS) G Protein-Coupled Receptor Assay for human Neuropeptide Receptor Y1 (NPY1) (AID 2283276). Put shortly: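 Displacement of specific radioligand from NPY1 receptor of SK-N-MC origin, read by filtration and scintillation after 1 h. Compounds first tested at 25 uM in duplicate, then actives in concentration series; signal loss relative to DMSO.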

Assay [11] deals with human Neurokinin, NK2 Receptor, TACR2 (gene 6865) (UniProt P21452). In words: NVS_GPCR_hNK2: NovaScreen (NVS) G Protein-Coupled Receptor Assay for human Neurokinin, NK2 Receptor (AID 2283278).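 Further: actives reduce bound radioligand signal relative to DMSO baseline.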 Put shortly:
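CHO-derived membrane protein, radioligand displacement, filter scintillation read at 4 h post-dose. Single-point 25 uM in duplicate, then concentration series for actives; DMSO as negative control.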

Assay [12] concerns the target human Opioid Receptor Delta 1 (Opiate D1), OPRD1 (gene 4985) (UniProt P41143). Description: NVS_GPCR_hOpiate_D1: NovaScreen (NVS) G Protein-Coupled Receptor Assay for human Opioid Receptor Delta 1 (Opiate D1) (AID 2283280). Put shortly: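 Membrane preparations from CHO cells bearing the human receptor were incubated 1 h with test chemical, and bound radioligand was counted after filtration. Actives from 25 uM duplicate screening were retested in concentration-response.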

Assay [13] concerns the target human Histamine 1 Receptor (H1), HRH1 (gene 3269) (UniProt P35367). Description: NVS_GPCR_hH1: NovaScreen (NVS) G Protein-Coupled Receptor Assay for human Histamine 1 Receptor (H1) (AID 2283268). The gist of the method: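 Filter-based scintillation detection of radioligand binding to human H1, 1 h incubation; chemicals screened in duplicate at 25 uM, then concentration-response; signal loss relative to DMSO taken as activity.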

The target in assay [14] is human Dopamine Receptor D2 (DRD2), DRD2 (gene 1813) (UniProt P14416). In words: NVS_GPCR_hDRD2s: NovaScreen (NVS) G Protein-Coupled Receptor Assay for human Dopamine Receptor D2 (DRD2) (AID 2283266). Put shortly:
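Test compound (25 uM, duplicate in the primary screen; concentration series at follow-up) competed with radioligand for human DRD2 in CHO-derived membrane protein. Filter-based scintillation counting was done 1.5 hours after dosing, with loss of signal analysed against DMSO.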

Assay [15] addresses D(1A) dopamine receptor (Homo sapiens) (UniProt P21728). Description: NVS_GPCR_hDRD1: NovaScreen (NVS) G Protein-Coupled Receptor Assay for human Dopamine Receptor D1 (DRD1) (AID 2283269). Put shortly: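 Cell-free radioligand binding to human DRD1 from HEK293 membranes, read 1 h after dosing by filter-based scintillation counting. Loss of signal versus DMSO baseline marks displacement. Primary screen at 25 uM single concentration in duplicate; actives followed up in concentration series.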

Assay [16] addresses Neuropeptide Y receptor type 2 (Homo sapiens) (UniProt P49146). Description: NVS_GPCR_hNPY2: NovaScreen (NVS) G Protein-Coupled Receptor Assay for human Neuropeptide Receptor Y2 (NPY2) (AID 2283277). Put shortly:
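Chemicals were first tested in duplicate at 25 uM, then actives in singleton concentration series to 50 uM. Tracer binding to SK-N-MC-derived protein measured cell-free after 1 h via filter scintillation; signal loss relative to DMSO.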

For assay [17], the target named is human Adrenergic, Beta 3 Receptor (Adrb3), ADRB3 (gene 155) (UniProt P13945). In words: NVS_GPCR_hAdrb3: NovaScreen (NVS) G Protein-Coupled Receptor Assay for human Adrenergic, Beta 3 Receptor (Adrb3) (AID 2283262). Put shortly: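 A cell-free filter binding assay read by scintillation counting, with displacement of a specific radioligand measured after 1 hour. The receptor source was SK-N-MC extracts (cells pretreated with isoproterenol and 8-bromo-cAMP). Compounds were first tested at 25 uM in duplicate and then in concentration series.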

In assay [18] the target is human Endothelin Receptor Type B (ETB), EDNRB (gene 1910) (UniProt P24530). Description: NVS_GPCR_hETB: NovaScreen (NVS) G Protein-Coupled Receptor Assay for human Endothelin Receptor Type B (ETB) (AID 2283267). The gist of the method: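 Filter-based scintillation readout of radioligand displacement, 4 h, using membranes from human astrocytoma cells. Actives from a 25 uM duplicate screen were retested in concentration-response (top 50 uM) relative to DMSO baseline.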

The target of assay [19] is Beta-2 adrenergic receptor (Homo sapiens) (UniProt P07550). Description: NVS_GPCR_hAdrb2: NovaScreen (NVS) G Protein-Coupled Receptor Assay for human Adrenergic, Beta 2 Receptor (Adrb2) (AID 2283261). Put shortly: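 Compounds screened in duplicate at 25 uM, then actives in concentration series. Human beta-2 receptor from CHO material, cell-free; radioligand displacement after 1 h measured by filtration and scintillation against DMSO baseline.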

Assay [20] has as its target human Neurotensin Receptor (NTS), NTSR1 (gene 4923) (UniProt P30989). In words: NVS_GPCR_hNTS: NovaScreen (NVS) G Protein-Coupled Receptor Assay for human Neurotensin Receptor (NTS) (AID 2283279). The gist of the method:
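Compounds competed with a radiolabelled ligand for binding to CHO-derived human neurotensin receptor; bound signal counted after filtration, 1 h. Screened first at a single concentration of 25 uM in duplicate, then concentration series to 50 uM maximum for actives.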

The text below walks through data of PubChem BioAssay (EPA / NIEHS).

A word on the AC50: it is the concentration at which the activity in the assay is half-maximal.

Inconclusive results are not listed. Calls of active or inactive are those of the source. How the source made its calls: active means hit-call score of the fitted dose curve at least 0.9, where 1 is the maximum; inconclusive means response in the unintended direction; inactive means score below 0.9.

Sequence of human Dopamine Receptor D2 (DRD2), DRD2 (gene 1813) (P14416 whole entry, looked up): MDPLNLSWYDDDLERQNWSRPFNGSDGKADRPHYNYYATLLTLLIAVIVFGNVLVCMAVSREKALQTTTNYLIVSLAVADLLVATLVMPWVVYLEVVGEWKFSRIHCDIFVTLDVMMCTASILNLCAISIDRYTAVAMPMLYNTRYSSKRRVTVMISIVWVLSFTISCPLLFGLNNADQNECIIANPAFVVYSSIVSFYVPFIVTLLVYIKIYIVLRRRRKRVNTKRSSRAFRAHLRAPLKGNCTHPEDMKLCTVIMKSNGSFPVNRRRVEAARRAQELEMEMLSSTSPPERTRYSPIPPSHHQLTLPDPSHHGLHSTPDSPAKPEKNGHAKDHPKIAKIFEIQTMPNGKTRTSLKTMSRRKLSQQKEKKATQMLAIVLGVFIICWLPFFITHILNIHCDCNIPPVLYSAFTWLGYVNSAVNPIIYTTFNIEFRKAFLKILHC
Sequence of Muscarinic acetylcholine receptor M5 (Homo sapiens) (P08912 whole entry, looked up): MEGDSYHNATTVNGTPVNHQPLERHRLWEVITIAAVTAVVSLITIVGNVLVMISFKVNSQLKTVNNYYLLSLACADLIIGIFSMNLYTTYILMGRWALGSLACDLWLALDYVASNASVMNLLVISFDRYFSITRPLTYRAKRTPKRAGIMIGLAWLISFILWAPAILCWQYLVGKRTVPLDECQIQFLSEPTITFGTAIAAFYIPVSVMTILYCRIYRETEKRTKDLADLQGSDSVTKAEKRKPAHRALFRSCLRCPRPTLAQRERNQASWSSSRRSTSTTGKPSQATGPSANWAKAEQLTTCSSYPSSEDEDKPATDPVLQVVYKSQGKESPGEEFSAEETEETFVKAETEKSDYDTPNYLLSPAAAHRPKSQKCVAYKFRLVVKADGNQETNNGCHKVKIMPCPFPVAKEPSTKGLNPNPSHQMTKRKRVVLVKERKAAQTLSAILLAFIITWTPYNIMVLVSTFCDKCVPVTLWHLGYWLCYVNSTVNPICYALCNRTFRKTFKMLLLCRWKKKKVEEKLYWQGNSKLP
Sequence of human Opioid Receptor Delta 1 (Opiate D1), OPRD1 (gene 4985) (P41143 whole entry, looked up): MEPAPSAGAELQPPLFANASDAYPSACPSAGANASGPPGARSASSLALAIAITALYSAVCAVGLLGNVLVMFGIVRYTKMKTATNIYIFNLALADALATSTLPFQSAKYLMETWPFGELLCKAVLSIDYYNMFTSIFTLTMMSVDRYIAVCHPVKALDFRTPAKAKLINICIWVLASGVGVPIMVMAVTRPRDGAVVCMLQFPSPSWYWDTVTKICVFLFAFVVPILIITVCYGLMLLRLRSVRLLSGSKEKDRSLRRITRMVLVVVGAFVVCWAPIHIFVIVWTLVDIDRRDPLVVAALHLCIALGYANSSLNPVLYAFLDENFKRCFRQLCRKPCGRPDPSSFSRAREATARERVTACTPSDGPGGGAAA
Sequence of human Neurokinin, NK2 Receptor, TACR2 (gene 6865) (P21452 whole entry, looked up): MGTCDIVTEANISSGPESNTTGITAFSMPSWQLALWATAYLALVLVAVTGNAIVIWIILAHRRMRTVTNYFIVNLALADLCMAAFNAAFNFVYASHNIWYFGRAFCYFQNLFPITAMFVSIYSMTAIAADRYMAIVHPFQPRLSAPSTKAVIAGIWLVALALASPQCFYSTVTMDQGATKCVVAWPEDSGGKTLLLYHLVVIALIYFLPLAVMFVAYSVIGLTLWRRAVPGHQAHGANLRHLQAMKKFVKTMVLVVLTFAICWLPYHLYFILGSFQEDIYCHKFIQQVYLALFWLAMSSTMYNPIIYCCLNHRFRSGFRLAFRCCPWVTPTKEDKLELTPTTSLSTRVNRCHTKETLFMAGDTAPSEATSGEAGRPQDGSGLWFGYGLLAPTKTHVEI
Sequence of Type-1 angiotensin II receptor (Homo sapiens) (P30556 whole entry, looked up): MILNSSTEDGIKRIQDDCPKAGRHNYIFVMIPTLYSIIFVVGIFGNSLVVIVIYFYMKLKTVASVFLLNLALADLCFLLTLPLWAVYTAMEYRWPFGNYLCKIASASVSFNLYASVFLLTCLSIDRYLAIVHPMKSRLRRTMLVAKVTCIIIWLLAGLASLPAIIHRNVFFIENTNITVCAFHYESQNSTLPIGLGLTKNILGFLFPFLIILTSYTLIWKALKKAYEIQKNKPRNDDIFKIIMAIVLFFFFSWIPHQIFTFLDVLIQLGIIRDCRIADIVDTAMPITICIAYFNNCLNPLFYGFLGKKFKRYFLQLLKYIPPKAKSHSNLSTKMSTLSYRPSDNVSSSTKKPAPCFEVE
Sequence of D(1A) dopamine receptor (Homo sapiens) (P21728 whole entry, looked up): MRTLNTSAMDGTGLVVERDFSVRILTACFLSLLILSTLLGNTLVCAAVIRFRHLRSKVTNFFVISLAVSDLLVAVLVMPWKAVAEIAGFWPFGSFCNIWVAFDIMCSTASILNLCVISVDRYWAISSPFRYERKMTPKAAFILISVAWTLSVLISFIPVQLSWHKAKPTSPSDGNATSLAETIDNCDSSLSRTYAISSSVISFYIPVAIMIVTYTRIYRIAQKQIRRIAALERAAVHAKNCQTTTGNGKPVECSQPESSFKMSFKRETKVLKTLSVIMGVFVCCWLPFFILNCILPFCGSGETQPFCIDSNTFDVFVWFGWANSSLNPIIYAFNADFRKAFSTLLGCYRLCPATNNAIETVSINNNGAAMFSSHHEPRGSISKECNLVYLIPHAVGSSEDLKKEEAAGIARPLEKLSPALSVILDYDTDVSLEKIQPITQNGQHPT
Sequence of human Leukotriene B4 Receptor 1 (LTB4-BLT1), LTB4R (gene 1241) (Q15722 whole entry, looked up): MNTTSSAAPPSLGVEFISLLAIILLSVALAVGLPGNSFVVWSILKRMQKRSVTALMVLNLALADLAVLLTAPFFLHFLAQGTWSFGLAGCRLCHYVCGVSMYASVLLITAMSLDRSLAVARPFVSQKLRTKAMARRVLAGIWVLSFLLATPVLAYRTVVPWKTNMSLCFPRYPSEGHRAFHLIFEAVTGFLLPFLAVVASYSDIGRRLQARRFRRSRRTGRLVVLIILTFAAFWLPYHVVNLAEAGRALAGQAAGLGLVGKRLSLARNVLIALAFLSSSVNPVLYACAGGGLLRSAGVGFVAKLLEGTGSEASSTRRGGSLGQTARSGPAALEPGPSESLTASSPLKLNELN
Sequence of human Dopamine Receptor D4.4 (DRD4.4), DRD4 (gene 1815) (P21917 whole entry, looked up): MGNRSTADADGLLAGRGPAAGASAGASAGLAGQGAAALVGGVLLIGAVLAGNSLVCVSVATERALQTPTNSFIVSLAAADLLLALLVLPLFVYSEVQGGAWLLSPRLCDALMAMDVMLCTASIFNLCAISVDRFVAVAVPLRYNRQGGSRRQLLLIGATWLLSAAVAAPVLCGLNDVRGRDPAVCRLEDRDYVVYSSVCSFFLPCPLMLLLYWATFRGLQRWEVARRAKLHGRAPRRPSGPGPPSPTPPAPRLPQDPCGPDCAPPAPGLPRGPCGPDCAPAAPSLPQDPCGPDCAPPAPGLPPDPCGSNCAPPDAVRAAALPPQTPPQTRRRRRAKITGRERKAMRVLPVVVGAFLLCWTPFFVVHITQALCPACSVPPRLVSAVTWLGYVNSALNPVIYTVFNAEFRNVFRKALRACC
Sequence of human Muscarinic, M4 Receptor, CHRM4 (gene 1132) (P08173 whole entry, looked up): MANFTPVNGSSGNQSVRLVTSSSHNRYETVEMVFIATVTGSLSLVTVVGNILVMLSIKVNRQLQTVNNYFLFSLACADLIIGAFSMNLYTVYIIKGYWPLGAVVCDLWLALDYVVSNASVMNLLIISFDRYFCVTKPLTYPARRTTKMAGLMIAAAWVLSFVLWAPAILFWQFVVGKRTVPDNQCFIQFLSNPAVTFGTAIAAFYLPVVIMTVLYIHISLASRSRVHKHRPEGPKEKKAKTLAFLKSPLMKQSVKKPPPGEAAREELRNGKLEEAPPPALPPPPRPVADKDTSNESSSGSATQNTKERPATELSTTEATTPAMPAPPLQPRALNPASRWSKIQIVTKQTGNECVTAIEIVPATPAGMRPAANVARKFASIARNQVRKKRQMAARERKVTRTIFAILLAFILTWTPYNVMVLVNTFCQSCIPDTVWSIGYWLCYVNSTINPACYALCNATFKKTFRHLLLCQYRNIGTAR
Sequence of human Histamine 1 Receptor (H1), HRH1 (gene 3269) (P35367 whole entry, looked up): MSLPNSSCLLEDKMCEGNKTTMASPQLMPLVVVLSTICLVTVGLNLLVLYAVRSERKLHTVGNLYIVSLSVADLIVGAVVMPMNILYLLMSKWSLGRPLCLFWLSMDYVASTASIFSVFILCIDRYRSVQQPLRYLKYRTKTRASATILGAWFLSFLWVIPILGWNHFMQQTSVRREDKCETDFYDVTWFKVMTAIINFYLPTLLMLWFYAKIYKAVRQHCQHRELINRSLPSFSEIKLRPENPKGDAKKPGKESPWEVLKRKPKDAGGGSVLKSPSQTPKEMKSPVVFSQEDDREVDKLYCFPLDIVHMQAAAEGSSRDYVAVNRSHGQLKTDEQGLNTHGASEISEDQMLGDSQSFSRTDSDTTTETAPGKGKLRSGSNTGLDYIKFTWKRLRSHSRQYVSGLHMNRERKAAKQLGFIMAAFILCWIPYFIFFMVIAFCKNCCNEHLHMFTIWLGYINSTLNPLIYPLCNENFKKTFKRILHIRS
Sequence of Muscarinic acetylcholine receptor M2 (Homo sapiens) (P08172 whole entry, looked up): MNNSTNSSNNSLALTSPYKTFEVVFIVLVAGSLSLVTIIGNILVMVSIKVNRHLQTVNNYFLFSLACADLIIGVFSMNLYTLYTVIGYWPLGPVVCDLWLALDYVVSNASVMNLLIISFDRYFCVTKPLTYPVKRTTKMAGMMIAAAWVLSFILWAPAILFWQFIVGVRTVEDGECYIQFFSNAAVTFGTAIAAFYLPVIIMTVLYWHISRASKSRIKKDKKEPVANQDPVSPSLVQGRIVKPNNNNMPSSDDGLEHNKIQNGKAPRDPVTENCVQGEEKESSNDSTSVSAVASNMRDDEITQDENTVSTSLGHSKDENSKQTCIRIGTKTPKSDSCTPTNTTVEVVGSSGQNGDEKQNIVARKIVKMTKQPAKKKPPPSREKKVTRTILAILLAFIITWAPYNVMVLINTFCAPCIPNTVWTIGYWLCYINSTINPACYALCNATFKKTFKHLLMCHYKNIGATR

With `Cc1nccn1-c1ccc(Sc2cccc(C3(C(N)=O)CCOCC3)c2)cc1`, the result in assay [1], in assay [3] and in assay [6] was inactive. Moreover, the AC50 in assay [2] is 7.4 µM (active); in [4] it was 6.6 µM (active); in assay [5], 6.73 µM (active).

On to `NC(N)=O`, for which the molecule was classed as inactive in assay [7].

In the case of `CC[C@H](C)C(=O)O[C@H]1C[C@H](O)C=C2C=C[C@H](C)[C@H](CC[C@@H](O)C[C@@H](O)CC(=O)O)[C@H]21`, in [8], the molecule was called inactive.

For `O=C(NO)C1(NS(=O)(=O)c2ccc(Oc3ccc(F)cc3)cc2)CCOCC1`, in [9], the AC50 was 25 µM (active).

Turning to `CCN(CC)C(=S)SSC(=S)N(CC)CC`, the molecule was called inactive in [1]. The concentration at half-maximal activity (AC50) in assay [10] is 17.5 µM (active); in assay [11], 1.35 µM (active).

Consider `O=C(O)c1ccc2c(c1)nc(C(=O)NC1CCN(C3CC3)CC1)n2Cc1cc(-c2ccc(Cl)s2)on1`, for which the molecule was classed as inactive in assay [12].

As to `c1ccc2cc3ccccc3cc2c1`, the result in [13] was inactive.

As for `CCCCCCCCCC`, the call in assay [14], in assay [15], in assay [4], in assay [5], in [10] and in assay [11] was inactive.

`CCCCCCCC/C=C\CCCCCCCC(=O)OC[C@@H](O)[C@H]1OC[C@H](O)[C@H]1O`: in [15], the AC50 was 34.5 µM (active). Also, the result in assay [16] was inactive.

Consider `OCC(CO)(CO)CO`, for which the call in assay [17], in assay [18] and in [7] was inactive.

For `CC(C)CCCCCCOC(=O)C1CCCCC1C(=O)OCCCCCCC(C)C` (configuration not stated), the outcome in assay [19] was inactive.

On to `CCc1ccc(O)c(C(C)(C)C)c1`, for which, in assay [14], the molecule was classed as inactive.

For `C=CCc1cc(S(=O)(=O)c2ccc(O)c(CC=C)c2)ccc1O`, the AC50 in assay [1] is 17.1 µM (active); in [9] it was 25 µM (active); in assay [14] it was 33.1 µM (active); in [15], 9.78 µM (active); in assay [6], 25 µM (active); in assay [11] it was 20.6 µM (active). Moreover, the AC50 in [12] is 15.5 µM (active). Besides, the result in [5] was inactive.

For `CCCCCCCC1CCC(=O)O1` (configuration not stated), in assay [7], the result was inactive.

On to `CCCCCCCCCCCCCCCCOS(=O)(=O)O`, for which the AC50 in assay [9] is 12.5 µM (active); in assay [13], 18.1 µM (active); in assay [15], 4.49 µM (active); in assay [3], 8.33 µM (active); in assay [6], 8.94 µM (active); in assay [12] it was 3.9 µM (active). Besides, the call in assay [14] and in [16] was inactive.

Turning to `CCCCCCCCN(C)C`, the outcome in assay [17] and in assay [13] was inactive. For the same molecule, the half-maximal activity concentration (AC50) in assay [20] is 16.7 µM (active).
